The nature of assay [1]: AP1 Signaling Pathway (AID 357; active = well fitted curve in either direction with a large enough effect, not every such curve was filed as active;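 note: ME-180 reporter cells stimulated with EGF at its EC50 level; % is set by controls: 0 for no effect and ±100 for the full control effect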). Summed up:
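Cells are seeded overnight, exposed to compound titrations and an EC50 level of EGF for 5 hours at 37 °C, then loaded with CCF4 dye for 2.5 hours. Beta-lactamase activity under the AP-1 element is read as a blue/green ratio.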

Assay [2] can be described thus: NFAT Signaling Pathway (AID 444; active = well fitted curve in either direction with a large enough effect, not every such curve was filed as active;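 note: carbachol stimulus at about its EC50 of 1 µM final; % is set by controls: 0 for no effect and ±100 for the full control effect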). The following applies: Jurkat NFAT-bla M1, carbachol, beta-lactamase ratio, 5 h; at 17.2 µM (top of the series). The essentials:
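Jurkat cells with NFAT-driven β-lactamase reporter and co-expressed M1 receptor, stimulated with carbachol (final 1 uM, ~EC50), compound titration, 5 h at 37 °C. CCF4 loaded 1 h at RT; 460/530 nm ratio gave %activity and AC50.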

A short description of assay [3]: Stat Signaling Pathway (AID 446; active = well fitted curve in either direction with a large enough effect, not every such curve was filed as active;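 note: ME-180 cervical cancer cells given 40 pM IL-6 alongside compound; SIE-controlled beta-lactamase reporter measured as 460/530 nm FRET emission ratio; % is set by controls: 0 for no effect and ±100 for the full control effect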). Summed up:
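FRET read-out (405 nm excitation, 460/530 nm emission) of a beta-lactamase reporter under a STAT-inducible element in ME-180 cervical carcinoma cells. Cells with compound receive 40 pM IL-6 for 5 h. Values are normalised to AC90 stimulation and AC90 JAK-inhibitor controls.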

Assay [4] has as its target Glucocorticoid receptor (Homo sapiens) (UniProt P04150). Briefly: GR-GFP Redistribution (AID 450;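 active = compounds whose dose series gives a full or clear partial fitted curve of increased nuclear translocation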; note: potency is the fitted concentration of half-maximal effect). The following applies: U2OS GR-GFP nuclear translocation, laser cytometry, 2 h.
For assay [5], the target named is Mitogen-activated protein kinase 10 (Mus musculus) (UniProt Q61831). As to the kind of experiment: JNK3 AlphaScreen Assay (AID 530; active = well fitted curve in either direction with a large enough effect, not every such curve was filed as active;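 note: kinase came from lysate of stimulated human HepG2 cells; signal reports phosphorylation of biotinylated GST-cJun 1-79 at Ser73 with 10 µM ATP; % is set by controls: 0 for no effect and ±100 for the full control effect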). Summed up:
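Activity was read by AlphaScreen after JNK3-containing HepG2 lysate (cytokine pre-activated) phosphorylated biotinylated GST-cJun with 10 uM ATP at room temperature. Phospho-Ser73 cJun antibody with Protein-A acceptor beads provided detection.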
(In general: Bead proximity is the source of the signal in Alpha formats.)

Assay [6] has as its target 3',5'-cyclic-AMP phosphodiesterase 4B (Homo sapiens) (UniProt Q07343). Briefly: qHTS Assay for Inhibitors of PDE-IV (AID 607; active = well fitted activation curve with a large enough effect in the main read-out, with a control signal flat, not every such curve was filed as active; note: % of control where 0% means no effect). Summed up:
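Cell-based read-out of cAMP via a modified cyclic nucleotide-gated channel and membrane potential dye (535/590 nm) in HEK293 cells expressing PDE4 endogenously. Compounds tested up to 22.9 uM final; 100 uM RO 20-1724 reference.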

Assay [7] deals with Cytochrome P450 2C9 (Homo sapiens) (UniProt P11712). As to the kind of experiment: qHTS Assay for Inhibitors and Substrates of Cytochrome P450 2C9 (AID 883). Note: % is set by controls: 0 for no effect and ±100 for the full control effect; nearly all actives have a fitted effect of over 60% in size. The essentials: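 10nM CYP2C9 + 100uM Luciferin-H (=KM), 25mM KPO4; cpd 10 min 37C; NADPH regen, 60 min 37C; stop/detect with P450 Glo-Buffer 20 min; luminescence. Norm. to 57uM sulphaphenazole as full inhibition.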
Assay [8] deals with Cytochrome P450 3A4 (Homo sapiens) (UniProt P08684). Briefly: qHTS Assay for Inhibitors and Substrates of Cytochrome P450 3A4 (AID 884). Note: % is set by controls: 0 for no effect and ±100 for the full control effect; nearly all actives have a fitted effect of over 50% in size. Summed up: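 Luminescent readout of luciferin produced by CYP3A4 (20 nM) dealkylation of Luciferin-PPXE, 25 uM (its KM). NADPH-driven reaction ran 60 min at RT after 10 min compound preincubation; data scaled to 57 uM ketoconazole as 100% inhibition.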
(In general: Quantitative high-throughput screening tests each substance at several concentrations.)

The target in assay [9] is Cytochrome P450 2D6 (Homo sapiens) (UniProt P10635). As to the kind of experiment: qHTS Assay for Inhibitors and Substrates of Cytochrome P450 2D6 (AID 891).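 Note: luciferin methyl ether substrate demethylated by CYP2D6 with NADPH regeneration; % is set by controls: 0 for no effect and ±100 for the full control effect; nearly all actives have a fitted effect of over 60% in size.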 The essentials:
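Luminescent read-out of luciferin formed by 5 nM human CYP2D6 demethylating 30 uM Luciferin-ME EGE (Km level) over 60 min at room temperature after NADPH regeneration addition. Data normalized to full inhibition by 1.43 uM quinidine.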

The target in assay [10] is Cytochrome P450 2C19 (Homo sapiens) (UniProt P33261). As to the kind of experiment: qHTS Assay for Inhibitors and Substrates of Cytochrome P450 2C19 (AID 899). Note: % is set by controls: 0 for no effect and ±100 for the full control effect; nearly all actives have a fitted effect of over 60% in size. The essentials: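 Luminescent read-out of luciferin formed from Luciferin-H EGE (10uM, equal to KM). Enzyme 5nM in 50mM KPO4; compound added, 10 min at 37C, then NADPH regenerating system for 60 min at 37C. Full inhibition defined by 57uM ketoconazole.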

The nature of assay [11]: qHTS Assay for Lipid Storage Modulators (AID 1519; calls by dose curve). The following applies: Drosophila S3 cells, BODIPY lipid droplet/cell ratio, laser cytometry, cells loaded with oleic acid. The essentials: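 Cells seeded at 5,000 per well were treated with compounds over a concentration series and loaded with oleic acid (400 uM, as added). Lipid droplet fluorescence (488 nm excitation, 500-530 nm channel) was read by laser-scanning cytometry and normalized to 20 uM Triacsin C.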

Assay [12] deals with Ubiquitin carboxyl-terminal hydrolase 1 (Homo sapiens) (UniProt O94782). As to the kind of experiment: Inhibitors of USP1/UAF1: Pilot qHTS (AID 504865).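 Note: rhodamine fluorescence freed from ubiquitin-rhodamine substrate followed over time; top concentration of the series differs between compounds; % is set by controls: 0 for no effect and ±100 for the full control effect; nearly all actives have a fitted effect of over 35% in size.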 The essentials: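 USP1/UAF1 complex (1nM) preincubated with compound 15 min at room temperature, then Ub-Rho substrate (150nM final) added. Fluorescence read kinetically at 480/540 nm, 6 reads every 60 seconds. Buffer: 50mM HEPES pH 7.8, 0.5mM EDTA, 0.1 mg/ml BSA, 1mM TCEP, 0.01% Tween-20.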

In assay [13] the target is DNA dC->dU-editing enzyme APOBEC-3G (Homo sapiens) (UniProt Q9HC16). Briefly: qHTS for inhibitors of Vif-A3G interactions: Validation (AID 588379). Note: 0% is about no effect. Summed up:
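Yellow fluorescence (Ex 488, Em 500-530) of Vif-coexpressing HeLa A3G-eYFP cells, scanned by Acumen cytometer, reports blocked A3G degradation. Cells plated at 700/well overnight at 37 deg C before compound addition, then a further overnight compound incubation at 37 deg C.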

Assay [14] in a line: P-glycoprotein substrates identified in KB-3-1 adenocarcinoma cell line, qHTS therapeutic library screen (AID 1346986). Note: nearly all actives have a fitted effect of over 60% in size.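 Note: potency is the fitted concentration of half-maximal effect; potency is for cytotoxicity meaning loss of cell viability.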 The essentials: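 In 1536-well format, 500 cells/well received pinned compound titrations and were incubated 72 h, 5% CO2. Viability was read by CellTiter-Glo; cytotoxic if AC50 < 10 uM and efficacy >50%.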
Assay [15] in a line: P-glycoprotein substrates identified in KB-8-5-11 adenocarcinoma cell line, qHTS therapeutic library screen (AID 1346987). Note: nearly all actives have a fitted effect of over 65% in size. Summed up:
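Compounds are pinned in dose-response onto KB-8-5-11 cells (500 cells/well, colchicine-free medium) and left 72 h at 37 degree C. CellTiter-Glo luminescence then yields AC50 values.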

A short description of assay [16]: Primary qHTS for inhibitors of nuclear receptor binding SET domain protein 2 (NSD2) in an isogenic RCH-ACV NSD2 p.E1099K mutant (9B) (AID 1645876). Note: nearly all actives have a fitted effect of over 70% in size. Note: potency is the fitted concentration of half-maximal effect.
The nature of assay [17]: Primary qHTS for inhibitors of nuclear receptor binding SET domain protein 2 (NSD2) in an RCH-ACV wild type WT cells (2C) (AID 1645877). Note: nearly all actives have a fitted effect of over 70% in size. Note: potency is the fitted concentration of half-maximal effect.
Assay [18] concerns the target Glutathione peroxidase 1 (Homo sapiens) (UniProt P07203). Briefly: Primary qHTS Assay for Inhibitors of Recombinant Selenoprotein Glutathione Peroxidase 1 (GPX1) (AID 1845191). Note: nearly all actives have a fitted effect of over 65% in size. Summed up:
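GR-coupled readout: NADPH consumption tracked by fluorescence, ex 340/em 450 nm, at t=0 and after 15 min at RT. Final mix 10 nM GPX1, 1 mM GSH, 0.5 mM CHP, 0.5 mM NADPH, 100 nM GR, 0.01% BSA, following 30 min enzyme–compound preincubation.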

The nature of assay [19]: qHTS for Inhibitors of the Functional Ribonucleoprotein Complex (vRNP) of Lassa (LASV) Arenavirus: LASV Primary Screen - GLuc reporter signal (AID 1347082; calls by dose curve; tested in HEK293 reporter line).

The structures appear in SMILES notation. Values joined by “and” are separate entries in the source; they are usually repeats but may differ in a detail not shown here. Identical values can stand only once. Records with an inconclusive call do not appear. Active and inactive are the calls of the source. Unless noted, calls come from the whole dose curve; as a rule, active = well fitted curve in the direction sought with a large enough effect; inconclusive = small, poorly fitted or top-dose-only effect, or another doubt; inactive = no such curve, though single readings can be large; an effect the other way counts as inactive or inconclusive.

Glucocorticoid receptor (Homo sapiens), sequence (P04150 whole entry, looked up): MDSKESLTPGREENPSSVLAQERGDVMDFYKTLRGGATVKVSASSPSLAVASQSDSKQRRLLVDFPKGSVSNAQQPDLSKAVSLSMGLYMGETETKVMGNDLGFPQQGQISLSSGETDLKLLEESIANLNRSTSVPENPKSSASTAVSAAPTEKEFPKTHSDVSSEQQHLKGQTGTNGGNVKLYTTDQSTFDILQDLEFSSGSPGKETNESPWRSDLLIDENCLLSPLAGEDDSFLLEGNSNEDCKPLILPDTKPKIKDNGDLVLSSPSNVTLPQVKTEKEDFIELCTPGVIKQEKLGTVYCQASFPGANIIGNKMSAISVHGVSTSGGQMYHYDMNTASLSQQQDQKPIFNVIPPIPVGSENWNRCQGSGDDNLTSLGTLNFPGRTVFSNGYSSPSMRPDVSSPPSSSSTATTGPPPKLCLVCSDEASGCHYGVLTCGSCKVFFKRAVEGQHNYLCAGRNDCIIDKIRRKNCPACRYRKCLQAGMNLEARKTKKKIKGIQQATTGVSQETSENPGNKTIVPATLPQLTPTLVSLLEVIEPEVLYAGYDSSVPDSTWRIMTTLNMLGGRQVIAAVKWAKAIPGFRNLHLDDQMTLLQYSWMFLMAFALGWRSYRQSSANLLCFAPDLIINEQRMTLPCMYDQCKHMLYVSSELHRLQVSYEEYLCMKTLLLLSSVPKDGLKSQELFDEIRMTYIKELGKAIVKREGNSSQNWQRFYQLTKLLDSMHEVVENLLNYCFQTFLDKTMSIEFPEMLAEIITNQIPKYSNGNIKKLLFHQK
Cytochrome P450 2C9 (Homo sapiens), sequence (P11712 whole entry, looked up): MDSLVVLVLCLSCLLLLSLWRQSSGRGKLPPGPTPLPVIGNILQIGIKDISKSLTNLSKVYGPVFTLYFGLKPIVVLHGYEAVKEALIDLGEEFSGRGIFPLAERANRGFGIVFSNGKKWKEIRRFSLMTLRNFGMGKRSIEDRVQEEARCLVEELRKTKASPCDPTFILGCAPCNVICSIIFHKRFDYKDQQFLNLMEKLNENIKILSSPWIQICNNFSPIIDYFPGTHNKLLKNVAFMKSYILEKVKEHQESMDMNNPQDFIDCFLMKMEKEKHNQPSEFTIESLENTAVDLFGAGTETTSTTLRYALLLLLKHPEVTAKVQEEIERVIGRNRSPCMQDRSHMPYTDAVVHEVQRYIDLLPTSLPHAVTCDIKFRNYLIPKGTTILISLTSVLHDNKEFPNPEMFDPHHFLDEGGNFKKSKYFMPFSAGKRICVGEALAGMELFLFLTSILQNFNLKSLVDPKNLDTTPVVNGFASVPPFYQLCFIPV
Cytochrome P450 2C19 (Homo sapiens), sequence (P33261 whole entry, looked up): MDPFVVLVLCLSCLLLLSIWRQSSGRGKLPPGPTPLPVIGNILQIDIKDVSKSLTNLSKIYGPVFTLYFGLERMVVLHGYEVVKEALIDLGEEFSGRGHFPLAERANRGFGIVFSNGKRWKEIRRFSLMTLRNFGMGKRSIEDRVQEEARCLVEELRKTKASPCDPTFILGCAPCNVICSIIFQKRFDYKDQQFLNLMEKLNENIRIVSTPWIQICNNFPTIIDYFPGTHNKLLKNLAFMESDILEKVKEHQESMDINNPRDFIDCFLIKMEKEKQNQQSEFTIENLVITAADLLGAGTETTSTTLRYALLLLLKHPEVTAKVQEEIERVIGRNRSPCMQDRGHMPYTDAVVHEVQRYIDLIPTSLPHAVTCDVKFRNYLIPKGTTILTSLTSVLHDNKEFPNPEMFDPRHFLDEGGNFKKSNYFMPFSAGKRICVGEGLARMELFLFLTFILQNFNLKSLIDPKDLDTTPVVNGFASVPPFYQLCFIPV
Glutathione peroxidase 1 (Homo sapiens), sequence (P07203 whole entry, looked up): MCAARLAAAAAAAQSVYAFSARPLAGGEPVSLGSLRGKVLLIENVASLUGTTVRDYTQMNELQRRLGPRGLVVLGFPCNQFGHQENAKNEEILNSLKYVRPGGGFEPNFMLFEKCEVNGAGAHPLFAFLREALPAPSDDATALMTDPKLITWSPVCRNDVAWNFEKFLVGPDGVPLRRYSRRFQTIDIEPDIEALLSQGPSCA
DNA dC->dU-editing enzyme APOBEC-3G (Homo sapiens), sequence (Q9HC16 whole entry, looked up): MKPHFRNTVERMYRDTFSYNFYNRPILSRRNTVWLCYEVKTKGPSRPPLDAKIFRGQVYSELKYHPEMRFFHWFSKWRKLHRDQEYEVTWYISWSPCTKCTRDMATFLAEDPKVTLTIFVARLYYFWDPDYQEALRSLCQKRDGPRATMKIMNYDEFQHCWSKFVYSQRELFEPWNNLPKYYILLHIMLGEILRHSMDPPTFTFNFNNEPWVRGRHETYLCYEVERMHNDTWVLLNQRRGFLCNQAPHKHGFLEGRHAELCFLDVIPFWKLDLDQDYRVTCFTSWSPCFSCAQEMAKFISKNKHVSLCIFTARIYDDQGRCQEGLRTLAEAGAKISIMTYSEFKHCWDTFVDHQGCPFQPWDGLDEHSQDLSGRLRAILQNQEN
Ubiquitin carboxyl-terminal hydrolase 1 (Homo sapiens), sequence (O94782 whole entry, looked up): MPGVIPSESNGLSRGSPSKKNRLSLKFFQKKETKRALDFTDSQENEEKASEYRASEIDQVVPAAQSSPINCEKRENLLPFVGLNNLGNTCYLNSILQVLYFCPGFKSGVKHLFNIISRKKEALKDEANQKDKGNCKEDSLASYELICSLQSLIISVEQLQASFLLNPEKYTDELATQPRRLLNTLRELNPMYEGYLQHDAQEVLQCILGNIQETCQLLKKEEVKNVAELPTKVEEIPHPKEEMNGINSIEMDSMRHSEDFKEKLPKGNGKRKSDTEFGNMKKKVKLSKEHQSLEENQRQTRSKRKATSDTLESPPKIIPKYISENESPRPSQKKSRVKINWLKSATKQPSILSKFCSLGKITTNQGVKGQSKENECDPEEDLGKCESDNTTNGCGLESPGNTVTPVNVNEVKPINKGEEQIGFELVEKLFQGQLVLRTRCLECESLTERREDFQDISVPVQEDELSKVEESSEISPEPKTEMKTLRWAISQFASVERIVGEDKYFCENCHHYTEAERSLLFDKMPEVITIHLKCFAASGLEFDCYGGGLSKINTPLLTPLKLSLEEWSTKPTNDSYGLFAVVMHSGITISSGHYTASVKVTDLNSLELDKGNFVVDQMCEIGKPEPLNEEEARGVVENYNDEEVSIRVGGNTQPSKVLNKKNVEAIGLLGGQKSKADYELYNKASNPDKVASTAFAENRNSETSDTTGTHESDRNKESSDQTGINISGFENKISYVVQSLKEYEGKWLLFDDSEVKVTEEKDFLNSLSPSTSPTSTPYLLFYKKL
Cytochrome P450 3A4 (Homo sapiens), sequence (P08684 whole entry, looked up): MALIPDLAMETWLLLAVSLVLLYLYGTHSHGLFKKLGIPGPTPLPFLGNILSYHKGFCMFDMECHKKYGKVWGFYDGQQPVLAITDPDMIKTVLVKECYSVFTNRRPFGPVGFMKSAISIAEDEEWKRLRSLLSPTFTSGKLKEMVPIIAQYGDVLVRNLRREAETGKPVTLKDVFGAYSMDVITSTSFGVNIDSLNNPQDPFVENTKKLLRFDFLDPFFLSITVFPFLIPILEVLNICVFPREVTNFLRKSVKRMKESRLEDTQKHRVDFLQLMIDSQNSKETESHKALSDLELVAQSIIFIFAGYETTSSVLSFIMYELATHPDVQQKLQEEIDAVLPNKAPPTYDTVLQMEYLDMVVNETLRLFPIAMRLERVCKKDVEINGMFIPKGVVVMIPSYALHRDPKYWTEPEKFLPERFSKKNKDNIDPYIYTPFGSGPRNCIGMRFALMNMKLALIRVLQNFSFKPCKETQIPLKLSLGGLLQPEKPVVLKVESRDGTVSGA
3',5'-cyclic-AMP phosphodiesterase 4B (Homo sapiens), sequence (Q07343 whole entry, looked up): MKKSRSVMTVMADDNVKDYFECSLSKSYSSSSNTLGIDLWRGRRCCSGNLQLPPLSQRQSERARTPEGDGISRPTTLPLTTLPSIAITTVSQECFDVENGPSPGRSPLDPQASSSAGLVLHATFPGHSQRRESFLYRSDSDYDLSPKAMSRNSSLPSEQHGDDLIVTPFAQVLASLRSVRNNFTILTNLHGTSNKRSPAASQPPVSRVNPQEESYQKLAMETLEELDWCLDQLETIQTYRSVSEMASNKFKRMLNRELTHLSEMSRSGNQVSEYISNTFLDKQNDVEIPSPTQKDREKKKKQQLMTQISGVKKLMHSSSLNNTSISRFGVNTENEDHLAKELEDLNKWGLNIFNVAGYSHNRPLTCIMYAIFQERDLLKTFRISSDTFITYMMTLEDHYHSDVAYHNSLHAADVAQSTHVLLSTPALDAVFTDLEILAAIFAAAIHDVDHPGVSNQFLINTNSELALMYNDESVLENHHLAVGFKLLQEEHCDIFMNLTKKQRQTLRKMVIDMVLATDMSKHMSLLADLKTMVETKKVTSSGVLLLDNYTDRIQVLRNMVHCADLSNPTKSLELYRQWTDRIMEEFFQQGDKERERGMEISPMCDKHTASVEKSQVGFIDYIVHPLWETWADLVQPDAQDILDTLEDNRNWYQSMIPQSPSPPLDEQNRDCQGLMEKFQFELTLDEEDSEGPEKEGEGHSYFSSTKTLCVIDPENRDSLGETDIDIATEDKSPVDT
Cytochrome P450 2D6 (Homo sapiens), sequence (P10635 whole entry, looked up): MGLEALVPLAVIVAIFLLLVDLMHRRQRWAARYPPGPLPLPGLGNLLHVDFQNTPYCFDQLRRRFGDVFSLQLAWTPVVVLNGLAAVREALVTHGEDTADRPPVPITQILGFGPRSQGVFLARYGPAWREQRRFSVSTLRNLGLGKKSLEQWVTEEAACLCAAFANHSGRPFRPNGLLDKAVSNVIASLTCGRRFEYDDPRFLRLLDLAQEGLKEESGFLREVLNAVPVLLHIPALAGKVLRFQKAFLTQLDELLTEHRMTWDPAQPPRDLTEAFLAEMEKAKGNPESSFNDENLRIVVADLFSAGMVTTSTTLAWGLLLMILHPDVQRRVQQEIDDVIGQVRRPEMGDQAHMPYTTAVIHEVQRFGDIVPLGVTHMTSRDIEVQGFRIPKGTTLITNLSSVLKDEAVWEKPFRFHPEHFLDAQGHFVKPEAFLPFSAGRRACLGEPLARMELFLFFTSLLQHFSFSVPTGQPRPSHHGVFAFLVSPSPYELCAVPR

With `COc1ccn(C)c(=O)c1C#N`, the compound was classed as inactive in assay [1], in assay [3] and in assay [5]. Moreover, the activity change, negative = inhibition is 6.67% (inactive) in [2], -0.52% (inactive) in assay [11] (at 25.7 µM (top of the series)) and 1.07% (inactive) in assay [11] (at 57.5 µM (top of the series)). In assay [4], the Potency was > 20.6 µM (inactive) and > 46 µM (inactive). The Potency result in assay [6], in assay [7], in [8], in assay [9], in [10] and in assay [12] was “inactive” throughout. The Potency result in assay [13], in [14], in assay [15], in assay [16], in assay [17] and in assay [18] was “inactive” in each case. Moreover, the max response is 4.19% and -22.1% in assay [11] (measured here: cell count channel max response); 5.59% and -19.6% in assay [11] (measured here: lipid channel max response).
On to `CC(C)(O)/C=C/C(=O)[C@](C)(O)[C@H]1[C@H](O)C[C@@]2(C)[C@@H]3CC=C4[C@@H](C=C(O)C(=O)C4(C)C)[C@]3(C)C(=O)C[C@]12C`, for which the Potency in assay [14] was 94.4 nM (active); in assay [16], 42.2 nM (active); in assay [17], 37.6 nM (active).
On to `COc1cccc2c1C1COC3C4CC(C(=O)O)C(C(C2)N13)N4C` (stereo unspecified), for which, in assay [19], the Potency entry was “inactive”.
For `CN(C(=O)c1ccc(F)cc1C(F)(F)F)C1CCN(c2nnc(-c3ccnn3C)c3ccccc23)CC1`, the Potency entry in [19] was “inactive”.

Values taken from PubChem BioAssay (NCATS).
